According to PubChem BioAssay (NCATS):
Several values for one entry are separate records, joined by “and”; a condition that tells them apart may be missing. Identical values can stand only once. Inconclusive results are not listed. Activity calls are given as the source filed them. Unless noted, calls follow the shape of the dose curve; as a rule, active = well fitted curve in the direction sought with a large enough effect; inconclusive = small, poorly fitted or top-dose-only effect, or another doubt; inactive = no such curve, though single readings can be large; an effect the other way counts as inactive or inconclusive.

Key:
[1] = Cell Viability - MRC5 (AID 434; calls by dose curve;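 also: potency is read from the fitted curve at half-maximal effect; potency reflects cytotoxicity seen as loss of intracellular ATP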); conditions: MRC5 lung fibroblast viability, qHTS
In short: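 MRC5 normal human lung fibroblasts, 1500 cells/well, exposed to compound for 40 hr at 37 C. Cellular ATP was read by CellTiter-Glo luminescence; data normalized to DMSO and 100 uM tamoxifen, with AC50 from Hill fits.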

[2] = Cell Viability - HUV-EC-C (AID 542); conditions: HUV-EC-C endothelial cell viability, qHTS; series mostly up to 92.2 µM; also: % is scaled to controls: 0 for no effect and ±100 for the full control effect; nearly all actives have a fitted effect of over 35% in size
In short: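 HUV-EC-C human vascular endothelial cells, 1000/well, exposed to compound for 40 hr at 37 °C in complete medium. Intracellular ATP was read by CellTiter-Glo luminescence. AC50 came from Hill-equation fits of concentration-response data.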

[3] = Cellular Toxicity (caspase-3) HepG2 (AID 654); conditions: HepG2 caspase-3 activation, luminescence; series mostly up to 92.2 µM;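 also: cells exposed to compound for 16 hours before reading; 0% = DMSO alone and 100% = caspase signal from 100 µM tamoxifen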
In short: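 HepG2 cells (1500/well) were treated 16 h at 37 °C in complete medium, then caspase 3/7 activity was read by Caspase-Glo luminescence. Data were normalized to DMSO and 100 uM tamoxifen; AC50 came from Hill-equation fits of qHTS concentration-response.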

[4] = Cellular Toxicity (caspase-3) HUV-EC-C (AID 656); conditions: HUV-EC-C cells, caspase-3 activation (apoptosis); series mostly up to 92.2 µM
In short: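 qHTS; HUV-EC-C, 1000 cells/well; 5 hr settle, 16 hr cmpd, 37°C; Caspase-Glo 3/7, 20 min RT; luminescence. Norm: DMSO = 0%, tamoxifen 100 uM = 100%. Hill-fit AC50.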

[5] = Cellular Toxicity (caspase-3) SHSY5Y (AID 657); conditions: SH-SY5Y caspase-3 activation; series mostly up to 91.7 µM
In short: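 qHTS, SH-SY5Y, 1500 cells/well, 5 h pre-incubation 37 °C; compound 16 h 37 °C; Caspase-Glo 3/7 1 h RT; luminescence. Norm.: DMSO = 0, 10 uM staurosporine = 100%. Hill fit → AC50.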

[6] = Cellular Toxicity (caspase-3) Mesangial (AID 660); conditions: mesangial cells, normalized: DMSO 0%, 100 µM tamoxifen 100%; series mostly up to 91.7 µM
In short: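 Human renal glomerular mesangial cells, 1000/well, 5 h at 37 C before 16 h compound treatment. Caspase-Glo 3/7 luminescence after 20 min; normalized to DMSO and 100 uM tamoxifen, AC50 from Hill fit.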

[7] = Cellular Toxicity (caspase-3) SK-N-SH (AID 661); conditions: SK-N-SH caspase-3 activation, qHTS, DMSO as zero, staurosporine as full; series mostly up to 91.7 µM
In short: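 Human SK-N-SH neuroblastoma cells, 1500/well, were exposed to compounds for 16 hours at 37 °C. Caspase-Glo 3/7 luminescence was normalized to DMSO (basal) and 10 uM staurosporine (100%), and AC50 came from a Hill fit.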

[8] = Cellular Toxicity (caspase-3) H-4-II-E (AID 663); conditions: H-4-II-E rat hepatoma; Potency: caspase-3 activation; series mostly up to 92.2 µM;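 also: cells exposed to compound for 16 hr before readout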
In short: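 Rat hepatoma H-4-II-E cells (1500/well) plated 5 hr, then exposed to compound titrations for 16 hr at 37 °C. Caspase-Glo 3/7 luminescence read after 20 min at RT; data normalized to DMSO and 100 uM tamoxifen, AC50 from Hill fits.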

[9] = Cellular Toxicity (caspase-3) N2a (AID 665); conditions: N2a cells, luminescence, normalized: DMSO 0%, 10 µM staurosporine 100%; series mostly up to 92.2 µM;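 also: compound exposure lasted 16 h at 37 °C before readout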
In short: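 Mouse N2a neuroblastoma cells, 1500 per well, treated 16 h at 37 °C in complete medium; caspase-3/7 activity by Caspase-Glo luminescence after 1 h. Normalized to DMSO and 10 uM staurosporine; AC50 from Hill fits.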

[10] = Cellular Toxicity (caspase-3) NIH 3T3 (AID 666); conditions: NIH 3T3 caspase-3 activation, apoptosis/toxicity, 0% DMSO, 100% is 100 µM tamoxifen; series mostly up to 92.2 µM;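 also: caspase signal read after 16 h compound exposure; 0% = DMSO basal and 100% = 100 µM tamoxifen stimulation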
In short: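 Mouse NIH 3T3 fibroblasts (1000/well) treated 16 h at 37 C; caspase-3/7 activity measured by Caspase-Glo 3/7 luminescence after 20 min. Normalized to DMSO and 100 uM tamoxifen; AC50 from Hill fits.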

[11] = Cellular Toxicity (caspase-3) Renal Proximal Tubule (AID 667); conditions: renal proximal tubule cells, primary cells freshly taken from rat; Potency: caspase-3 activation; series mostly up to 91.7 µM;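 also: cells exposed to compound for 16 hours at 37 °C before detection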
In short: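 AC50 derived by standard Hill fit of concentration-response data, normalized between DMSO basal and 10 uM staurosporine as 100% stimulation. Cells: primary rat kidney proximal tubule, 16 h treatment at 37 °C.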

[12] = MultiTox-Fluor Cytotoxicity Assay - LYMP1-001 - Dead Cells (AID 946); conditions: LYMP1-001 lymphoblastoid cells, dead-cell protease fluorescence; series mostly up to 92.2 µM;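 also: 0% = DMSO and 100% = tetraoctylammonium bromide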
In short: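 LYMP1-001 lymphoblastoid cells (2500/well) treated 16 h at 37 C. Dead-cell protease cleavage of bis-AAF-R110 read at Ex/Em 485/520. Normalized to DMSO and 15 uM tetraoctylammonium bromide; AC50 from Hill fits.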

[13] = MultiTox-Fluor Cytotoxicity Assay - LYMP1-003 - Dead Cells (AID 961); conditions: LYMP1-003 lymphoblastoid cells, dead-cell protease fluorescence; series mostly up to 92.2 µM;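 also: 0% = DMSO and 100% = tetraoctylammonium bromide; nearly all actives have a fitted effect of over 70% in size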
In short: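 LYMP1-003 human lymphoblastoid cells (2500/well) exposed to compound 16 h at 37 C in complete medium; dead-cell protease read with bis-AAF-R110 fluorescence (Ex/Em 485/520) after 60 min at room temperature. Normalized to DMSO and 15 uM tetraoctylammonium bromide; AC50 from Hill fit.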

[14] = MultiTox-Fluor Cytotoxicity Assay - LYMP1-003 - Live Cells (AID 962); conditions: LYMP1-003 lymphoblastoid cells, MultiTox-Fluor live-cell protease fluorescence; series mostly up to 92.2 µM;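 also: 0% = DMSO only and full loss = 92 µM tetraoctylammonium bromide; cytotoxic hits lower the live-cell protease signal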
In short: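 LYMP1-003 lymphoblastoid cells, 2500/well in complete medium, treated 16 h at 37 C; live-cell protease cleavage of GF-AFC read by fluorescence (Ex/Em 405/510) after 60 min reagent; AC50 from Hill fits of concentration-response.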

[15] = Cell Viability - LYMP1-003 - Assay at 24 hr (AID 963); conditions: LYMP1-003 lymphoblastoid cell viability; series mostly up to 92.2 µM;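 also: plate controls were DMSO only for no effect and tetraoctylammonium bromide positive control for full effect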
In short: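 Human lymphoblastoid LYMP1-003 cells, 2500/well, treated 24 h at 37 C in complete medium. Viability read as intracellular ATP by CellTiter-Glo luminescence after 30 min at room temperature; AC50 from Hill-equation fits of qHTS concentration-response.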

[16] = Cell Viability - LYMP1-002 - Assay at 24 hr (AID 993); conditions: LYMP1-002 lymphoblastoid cells viability; series mostly up to 92.2 µM; also: % is scaled to controls: 0 for no effect and ±100 for the full control effect
In short: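 Human lymphoblastoid LYMP1-002 cells (2500/well) treated 24 h at 37 °C; viability as intracellular ATP by CellTiter-Glo luminescence. Tetraoctylammonium bromide as positive control; AC50 from Hill-equation fits of qHTS concentration-response.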

[17] = qHTS Assay for Identification of Small Molecule Inducers of Hypoxia Response (AID 2120; active = well fitted curve in the direction sought with a large enough effect in the signal ratio, with a control signal flat, not every such curve was filed as active; the % refers to the signal ratio; also: 0% is about no effect); conditions: hypoxia response reporter cells, beta-lactamase ratio readout; series mostly up to 104 µM
In short: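 HRE-bla ME-180 cells in Opti-MEM with 0.5% dialyzed FBS, pre-plated 4-5 h, then compound titration for 17 h at 37 degrees Celsius. CCF4 loaded 2.5 h at room temperature; 460/530 nm ratio gave %Activity and AC50 for induction.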

[18] = target: Peroxisome proliferator-activated receptor alpha (Homo sapiens) (UniProt Q07869); test: qHTS assay for small molecule agonists of the peroxisome proliferator-activated receptor alpha (PPARalpha) signaling pathway (AID 651778); conditions: PathHunter PPARalpha complementation, chemiluminescence, 6 h; max response: stronger effect = higher value; also: % of control where 0% means no effect
Peroxisome proliferator-activated receptor alpha (Homo sapiens), sequence (Q07869 whole entry, looked up, the tested form may be a part): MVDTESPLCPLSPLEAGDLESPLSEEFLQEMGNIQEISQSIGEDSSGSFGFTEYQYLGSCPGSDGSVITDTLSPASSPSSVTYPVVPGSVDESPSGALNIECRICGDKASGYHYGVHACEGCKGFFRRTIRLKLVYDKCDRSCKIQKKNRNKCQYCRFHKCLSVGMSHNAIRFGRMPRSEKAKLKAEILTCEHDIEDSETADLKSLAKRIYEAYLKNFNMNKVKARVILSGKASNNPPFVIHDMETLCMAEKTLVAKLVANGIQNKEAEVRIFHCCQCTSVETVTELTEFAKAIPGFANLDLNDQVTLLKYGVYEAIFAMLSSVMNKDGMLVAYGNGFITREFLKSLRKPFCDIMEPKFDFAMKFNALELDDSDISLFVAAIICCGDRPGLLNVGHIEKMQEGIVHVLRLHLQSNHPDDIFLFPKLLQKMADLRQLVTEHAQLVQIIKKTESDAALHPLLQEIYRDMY
In short: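 Enzyme-fragment complementation assay in which ligand-bound PPARalpha translocates and forms an active enzyme that generates chemiluminescence. Cells were plated overnight, exposed to compound for 6 hr at 37 C, and then given detection reagent for 60 min at room temperature.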

[19] = qHTS assay for small molecule agonists of the antioxidant response element (ARE) signaling pathway measured by Nrf2-dependant transcriptional activity - cell viability counter screen (AID 720653; active = well fitted curve in the direction sought with a large enough effect in the repeat runs; an effect the other way counts as inactive or inconclusive; also: % is scaled to controls: 0 for no effect and ±100 for the full control effect); conditions: ARE-bla HepG2 viability, CellTiter-Glo ATP luminescence, 16 h; max response: stronger effect = lower value
In short: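 ARE-bla HepG2 cells treated with compounds for 16 h at 37C; this counter screen measures viability as intracellular ATP by CellTiter-Glo luminescence after 30 min at room temperature.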

[20] = qHTS assay for cell viability of the p53RE-bla HCT-116 cell line (AID 743292); conditions: p53RE-bla HCT-116 viability, ATP luminescence, 16 h; series mostly up to 95 µM; also: % is scaled to controls: 0 for no effect and ±100 for the full control effect; nearly all actives have a fitted effect of over 55% in size
In short: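 ATP-based luminescent viability (CellTiter-Glo, 30 min RT) after 16 h compound treatment at 37 C of p53RE-bla HCT-116 cells, seeded at 4,000 cells/well and rested 5 h before dosing.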

CC(C)COC(=O)COc1cc(Cl)c(Cl)cc1Cl
inactive: Potency [1] > 92 µM | Potency [2] | Potency [3] | Potency [4] | Potency [5] | outcome [6] | outcome [7] | Potency [8] | outcome [9] | outcome [10] | Potency [11] | Potency [12] | Potency [13] | Potency [14] | Potency [15] | Potency [16] | Potency [17] | max response [18] 9.61% | max response [19] 7.92% | Potency [20]

CCCC(=O)OC(=O)CCC
inactive: Potency [1] > 92 µM | Potency [2] | Potency [3] | Potency [4] | Potency [5] | outcome [6] | outcome [7] | Potency [8] | outcome [9] | outcome [10] | Potency [11] | Potency [12] | Potency [13] | Potency [14] | Potency [15] | Potency [16] | Potency [17] | max response [18] -9.39% and -1.32% | max response [19] -5.41% and 18.3% | Potency [20]

O=C(OCc1ccccc1)c1ccccc1O
inactive: Potency [1] > 92 µM | Potency [2] | Potency [3] | Potency [4] | Potency [5] | outcome [6] | outcome [7] | Potency [8] | outcome [9] | outcome [10] | Potency [11] | Potency [12] | Potency [13] | Potency [14] | Potency [15] | Potency [16] | Potency [17] | max response [18] -2.61% and -0.719% | max response [19] 4.39% and 10% | Potency [20]

O=[N+]([O-])c1cccc(I)c1
inactive: Potency [1] > 92 µM | Potency [2] | Potency [3] | Potency [4] | Potency [5] | outcome [6] | outcome [7] | Potency [8] | outcome [9] | outcome [10] | Potency [11] | Potency [12] | Potency [13] | Potency [14] | Potency [15] | Potency [16] | Potency [17] | max response [18] -0.601% | max response [19] 2.94% | Potency [20]

O=c1[nH]ncc2ccccc12
inactive: Potency [1] > 92 µM | Potency [2] | Potency [3] | Potency [4] | Potency [5] | outcome [6] | outcome [7] | Potency [8] | outcome [9] | outcome [10] | Potency [11] | Potency [12] | Potency [13] | Potency [14] | Potency [15] | Potency [16] | Potency [17] | max response [18] -3.48% | max response [19] 2.85% | Potency [20]

COc1ccc([N+](=O)[O-])cc1N
inactive: Potency [1] > 92 µM | Potency [2] | Potency [3] | Potency [4] | Potency [5] | outcome [6] | outcome [7] | Potency [8] | outcome [9] | outcome [10] | Potency [11] | Potency [12] | Potency [13] | Potency [14] | Potency [15] | Potency [16] | Potency [17] | max response [18] -6.59% and -0.402% | max response [19] -6.61% and -1.85% | Potency [20]

COc1ccc(C(=O)Nc2ccccc2)cc1[N+](=O)[O-]
inactive: Potency [1] > 92 µM | Potency [2] | Potency [3] | Potency [4] | Potency [5] | outcome [6] | outcome [7] | Potency [8] | outcome [9] | outcome [10] | Potency [11] | Potency [12] | Potency [13] | Potency [14] | Potency [15] | Potency [16] | Potency [17] | max response [18] -0.106% | max response [19] 0.739% | Potency [20]
